Sampled rows, rich in hits. Any-hit rate of the full collection: about 2.1%.
M18AAP inhibitor – PfM18AAP enzyme inhibition. recombinant PfM18AAP, H-Glu-NHMec fluorogenic cleavage. inhibition, % at 7.35 µM. 1.2% of 290,000 active. AID 1822;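 active = inhibition above the campaign mean inhibition over all tested compounds plus 3 SD, cut at about 28% in these data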
Fh CTSL1 inh – blocks F. hepatica cathepsin L1 in PFM18AAP counter-screen; recombinant F. hepatica cathepsin L1, Z-Leu-Arg-MCA fluorescence; inhibition, % at 5.96 µM; 0.49% of 300,000 active;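 active = inhibition above the mean of all tested compounds plus 3 SD, set per screening campaign, cut at about 17% in these data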
Calb FLC – affects C. albicans growth with fluconazole; growth inhibition, % (concentration not given with the values); 0.57% of 300,000 active; C. albicans CaCi-2 (fluconazole-resistant clinical isolate) + fluconazole, Alamar Blue growth, 48 h; AID 1979;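 active = growth inhibition above about 58% in most replicates, limit read from the data, passing the limit was not always enough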;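 also: all wells also contain fluconazole at 8 µg/ml as a sub-toxic cotreatment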
Rin1 Abl inh – blocks binding of human Rin1 to Abl. P00519+Q13671. 0.4% of 360,000 active. TR-FRET Rin1/Abl binding, biochemical. AID 588664. inhibition, % at 7.35 µM; in the data active = inhibition above about 5%, passing the limit was not always enough
Target sequence (P00519 whole entry, looked up): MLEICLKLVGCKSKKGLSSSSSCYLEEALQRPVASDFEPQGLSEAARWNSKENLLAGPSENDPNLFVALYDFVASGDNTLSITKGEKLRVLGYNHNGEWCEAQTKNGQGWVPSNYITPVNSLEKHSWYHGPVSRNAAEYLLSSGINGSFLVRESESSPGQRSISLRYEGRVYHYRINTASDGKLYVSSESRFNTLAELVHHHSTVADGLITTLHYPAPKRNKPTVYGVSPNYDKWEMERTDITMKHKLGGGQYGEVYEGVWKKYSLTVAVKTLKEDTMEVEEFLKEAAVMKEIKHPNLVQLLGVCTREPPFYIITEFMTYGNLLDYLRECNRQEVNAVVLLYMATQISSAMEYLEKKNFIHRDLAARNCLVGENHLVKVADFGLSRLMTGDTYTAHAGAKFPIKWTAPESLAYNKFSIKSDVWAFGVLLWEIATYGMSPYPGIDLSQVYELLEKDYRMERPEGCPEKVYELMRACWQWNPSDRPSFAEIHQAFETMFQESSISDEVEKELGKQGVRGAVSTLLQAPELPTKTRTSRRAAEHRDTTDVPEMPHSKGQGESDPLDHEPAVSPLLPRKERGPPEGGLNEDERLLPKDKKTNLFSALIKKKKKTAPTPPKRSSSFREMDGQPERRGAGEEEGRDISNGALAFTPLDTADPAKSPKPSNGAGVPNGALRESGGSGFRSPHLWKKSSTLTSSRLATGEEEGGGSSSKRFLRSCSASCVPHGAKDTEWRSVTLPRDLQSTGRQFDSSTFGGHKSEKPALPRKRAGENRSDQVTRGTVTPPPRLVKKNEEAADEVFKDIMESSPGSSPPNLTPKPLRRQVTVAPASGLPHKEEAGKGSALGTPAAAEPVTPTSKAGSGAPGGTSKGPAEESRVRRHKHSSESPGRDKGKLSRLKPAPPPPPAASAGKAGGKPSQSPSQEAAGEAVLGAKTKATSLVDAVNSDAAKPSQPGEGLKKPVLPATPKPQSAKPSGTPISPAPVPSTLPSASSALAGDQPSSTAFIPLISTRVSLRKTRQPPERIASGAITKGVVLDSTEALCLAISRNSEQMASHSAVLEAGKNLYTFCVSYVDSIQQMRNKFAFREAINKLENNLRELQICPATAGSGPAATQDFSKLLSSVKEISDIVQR
Target sequence (Q13671 whole entry, looked up): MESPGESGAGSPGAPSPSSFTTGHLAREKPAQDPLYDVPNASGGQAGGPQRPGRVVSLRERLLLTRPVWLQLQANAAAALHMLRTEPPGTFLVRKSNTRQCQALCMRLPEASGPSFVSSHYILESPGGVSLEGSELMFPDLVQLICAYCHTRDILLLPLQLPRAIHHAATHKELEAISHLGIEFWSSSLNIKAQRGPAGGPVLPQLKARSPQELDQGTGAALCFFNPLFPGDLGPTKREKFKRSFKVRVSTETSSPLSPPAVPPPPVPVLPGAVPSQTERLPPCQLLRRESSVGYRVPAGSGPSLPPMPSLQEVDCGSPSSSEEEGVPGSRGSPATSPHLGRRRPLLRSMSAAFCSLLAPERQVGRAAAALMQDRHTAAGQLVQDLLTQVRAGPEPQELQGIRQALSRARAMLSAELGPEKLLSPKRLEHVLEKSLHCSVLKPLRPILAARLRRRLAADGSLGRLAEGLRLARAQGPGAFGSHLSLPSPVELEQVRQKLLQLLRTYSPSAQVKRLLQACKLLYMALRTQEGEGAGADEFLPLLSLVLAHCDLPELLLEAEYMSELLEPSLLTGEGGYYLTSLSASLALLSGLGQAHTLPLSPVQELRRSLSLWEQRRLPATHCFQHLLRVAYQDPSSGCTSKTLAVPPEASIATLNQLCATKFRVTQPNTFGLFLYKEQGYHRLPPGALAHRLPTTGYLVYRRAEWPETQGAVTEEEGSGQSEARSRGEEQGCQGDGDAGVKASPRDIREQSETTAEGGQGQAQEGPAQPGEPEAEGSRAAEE
Numbers stand for hits; i = inactive; ? = inconclusive; nt = no result given.

SMILES	M18AAP inhibitor	Fh CTSL1 inh	Calb FLC	Rin1 Abl inh
O=C1c2ccccc2NC(c2cn[nH]c2-c2ccc(Cl)cc2)N1O (centres undefined)	i	i	91	i
CCOC(=O)NC1Cc2ccccc2C1Sc1ccccn1 (centres undefined)	i	i	i	i
CC(=O)OC1c2ccccc2C(=O)N1c1ccccc1C (centres undefined)	i	i	i	i
O=C(NCCN1CCOCC1)c1ccc2c(c1)N(Cc1ccccc1F)C(=O)c1ccccc1S2(=O)=O	i	18.2	i	i
CNC(=O)/C(=C\c1ccco1)NC(=O)c1ccco1	i	i	i	i
COc1ccc(-n2nnc3c(=O)n(CC(=O)N4CCCCC4)cnc32)cc1	i	i	i	i
O=C(/C=C/c1ccc(-c2ccccc2)o1)c1ccccc1	i	64.3	i	i
Cc1ccc(O)c(N/C=C/C(=O)c2ccc(F)cc2)c1	28	i	i	i
CCOC(=O)C1=C(C)c2ccccc2OC1(C(=O)OCC)C(C)C (centres undefined)	nt	nt	nt	i
COCCSc1nnc(NC(=O)C2CC(=O)N(c3ccc(C)cc3)C2)s1 (centres undefined)	i	i	99	i
Cc1[nH]n(-c2ccccc2)c(=O)c1C(C[N+](=O)[O-])c1ccc(F)cc1 (centres undefined)	29.7	i	i	i
Oc1c(C(Nc2cccc(C(F)(F)F)c2)c2ccncc2)ccc2cccnc12 (centres undefined)	i	i	93	i
C=CCSC1=C(C#N)C(c2ccc(OCC)cc2)CC(=O)N1 (centres undefined)	i	i	i	i
COc1cc(NC(=O)CSc2nnc(-c3ccncc3)o2)cc(OC)c1OC	i	i	i	i
COc1ccc(-c2c(-c3ccccc3OC)oc3ccccc23)cn1	nt	nt	nt	i
O=S(=O)(Nn1cnnc1)c1ccc2ccccc2c1	i	i	i	i
COc1cccc2c1NC(C(=O)O)C1CC=CC21 (centres undefined)	i	i	i	7.6
Cc1ccc(S(=O)(=O)NCc2ccc(C(=O)NCCc3ccc(S(N)(=O)=O)cc3)cc2)cc1	i	i	i	i
Cc1ccc(-c2csc(NC(=O)c3ccc(C)o3)n2)cc1	i	i	i	i
O=C(Nc1cccc(C(F)(F)F)c1)c1cccnc1	i	i	117	i
CCn1c2ccccc2c2cc(NC(=O)C(C)C)ccc21	i	i	96	i
CC[C@H](C)[C@H]1CNC(=S)N1CC1CCN(CCC(C)C)CC1	nt	nt	nt	i
O=C(Oc1c(CN2CCOCC2)cc(Cl)c2cccnc12)c1ccccc1Cl	i	i	100	i
COC(CNC(=O)c1ccc2c(c1)ncn2-c1ccc(F)c(F)c1)OC	i	18	i	i
O=C(CC(c1ccc(F)cc1)c1ccco1)N1CCCC1 (centres undefined)	i	36	i	i
SMILES	M18AAP inhibitor	Fh CTSL1 inh	Calb FLC	Rin1 Abl inh
Cc1ccc2[nH]c(C)c(/C=C/c3cc[n+](C)cc3)c2c1	i	nt	93.5	i
CCC(=O)c1ccccc1OCCCCn1cncn1	i	i	i	i
COc1ccc(CCCC(=O)NCc2ccccc2)cc1C	i	i	i	i
O=C(O)c1cccc(-n2c(O)c(C=C3N=c4ccccc4=N3)sc2=S)c1	31	i	i	i
COC(=O)CS(=O)(=O)c1nnc([C@H](Cc2ccccc2)NC(=O)OC(C)(C)C)o1	i	24	i	i
CCn1c2ccccc2c2cc(NC(=O)C(C)Oc3ccccc3)ccc21 (centres undefined)	i	i	i	i
O=C(COC(=O)CSc1ccc([N+](=O)[O-])cc1)NCc1cccs1	nt	18	i	i
O=C(CN1C(=O)/C(=C/c2ccccc2)SC1=S)NNC(=O)c1ccccc1O	i	i	84.3	i
COC(CN(C(=O)CCl)C(C(=O)NC1CCCCC1)c1ccc(C)cc1)OC (centres undefined)	i	78	i	i
COC(=O)c1ccccc1NC(=O)CSc1n[nH]c(CC(C)C)n1	i	i	i	i
Cc1c(Cl)cnc(NC(=O)COC(=O)c2ccc([N+](=O)[O-])s2)c1Cl	i	59	i	i
CCN(CC)c1ccc(/C=N/NC(=O)CNC(=O)C2COc3ccccc3O2)c(O)c1 (centres undefined)	i	i	89	i
Cc1nc2ccccc2n1CC(=O)c1ccccc1	i	i	i	i
CC/C(C)=N/Nc1cccc([N+](=O)[O-])c1	i	i	92	i
Cc1ccccc1C(=O)N1CCN(c2ccc(NC(=O)c3cccnc3Cl)cc2)CC1	i	i	i	i
CCOC(=O)c1sc(=S)n(-c2ccc(C)cc2)c1N	29.4	i	i	i
Cc1c(Cl)cnc(NC(=O)COC(=O)c2cccs2)c1Cl	nt	nt	nt	i
CC(=O)Nc1ccc2c(c1)N(S(=O)(=O)c1cccs1)CCC2	nt	i	i	i
O=C(c1ccco1)N1CCN(S(=O)(=O)c2c(Cl)cccc2Cl)CC1	i	i	i	i
C/C(=N\NC(N)=S)c1cc(-c2ccccc2)c(-c2ccccc2)s1	i	i	i	i
Cc1ccc(C)c(NC(=S)NCC(c2ccccc2)N(C)C)c1 (centres undefined)	i	i	i	i
Cc1cccc(-n2c(-c3ccccc3)c[nH]c2=S)c1C	i	i	i	i
Cc1ccc2oc(-c3cccc(NC(=O)Cn4cnc5c(=O)n(C)c(=O)n(C)c54)c3)nc2c1	i	i	122	nt
O=C(O)c1ccccc1Sc1ncnc2sc3c(c12)CCC3	i	i	?	i
CCCCC(=O)NC(=S)Nc1cccc(NC(=O)c2ccco2)c1	i	i	89	i
SMILES	M18AAP inhibitor	Fh CTSL1 inh	Calb FLC	Rin1 Abl inh
O=C(Nc1ccn(Cc2ccccc2F)n1)c1ccc(COc2cc(Cl)ccc2Cl)o1	i	i	i	i
CC(/C=C/C1(O)C(C)CC(O)CC1(C)C)OC1OC(CO)C(O)C(O)C1O (centres undefined)	nt	55	i	i
COc1ccc(Cl)c(Cn2c(NCc3ccco3)nc3c2c(=O)n(C)c(=O)n3C)c1	i	i	nt	11
Oc1nc(Nc2ccccc2)sc1/C=C1\C=Nc2ccccc21	i	i	91	i
CC(=O)Nc1cccc(NC(=O)CSc2nnc3ccc(-c4ccncc4)nn23)c1	nt	i	i	i
CC(C)CC(NC(=O)/C(=C/c1ccco1)NC(=O)c1ccc(Br)o1)C(=O)O (centres undefined)	i	23	i	i
NC(=O)CSc1nc2scc(-c3ccco3)c2c(=O)n1-c1ccccc1	i	27.8	i	i
Oc1cccc(/C=N/Nc2cc(N3CCOCC3)nc(N3CCOCC3)n2)c1	i	i	i	i
C[C@@H]1CN(C(=O)c2nc3ccc(Cl)cn3c2CN(C)CCc2cnn(C)c2)C[C@H](C)O1	i	i	i	i
CC1(C(=O)N/N=C/c2ccc([N+](=O)[O-])o2)CC1(Br)Br (centres undefined)	i	i	92	i
COCCSc1nc2c(c(=O)[nH]c(=O)n2C)n1Cc1cccc(C)c1	i	i	i	11
COC(=O)c1c(C)n(-c2ccccc2)c2ccc(O)cc12	i	i	92	i
